Assay results: the supplement of paper PMC11001985

Compound: C#CCNC(=O)CCSSCCC(=O)NCCc1ccc(C=O)c(C=O)c1
Test: lysine labeling ratio R10:1 (500 µM / 50 µM probe), SILAC-ABPP in living cells; higher = lower intrinsic lysine reactivity toward the probe, active = 2 or less
Settings: HeLa; probe concentrations 500 vs 50 µM
In short: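 Each lysine carries an R value: the filtered median of MS1 peptide ratios of high probe to low probe, with the median then taken over forward and reverse replicates. These came from living SILAC light and heavy HeLa cells in PBS at room temperature labelled with an alkyne-tagged, disulfide-linked lysine probe at 500 µM or 50 µM, in forward and reverse swaps. The lysates were mixed, clicked to biotin-azide, trypsin-digested, captured on neutravidin, released by DTT, alkylated and run by LC-MS/MS on a TIMS-TOF Pro. The highest value allowed is 20.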

UniProt Q14980, sequence (Q14980 whole entry): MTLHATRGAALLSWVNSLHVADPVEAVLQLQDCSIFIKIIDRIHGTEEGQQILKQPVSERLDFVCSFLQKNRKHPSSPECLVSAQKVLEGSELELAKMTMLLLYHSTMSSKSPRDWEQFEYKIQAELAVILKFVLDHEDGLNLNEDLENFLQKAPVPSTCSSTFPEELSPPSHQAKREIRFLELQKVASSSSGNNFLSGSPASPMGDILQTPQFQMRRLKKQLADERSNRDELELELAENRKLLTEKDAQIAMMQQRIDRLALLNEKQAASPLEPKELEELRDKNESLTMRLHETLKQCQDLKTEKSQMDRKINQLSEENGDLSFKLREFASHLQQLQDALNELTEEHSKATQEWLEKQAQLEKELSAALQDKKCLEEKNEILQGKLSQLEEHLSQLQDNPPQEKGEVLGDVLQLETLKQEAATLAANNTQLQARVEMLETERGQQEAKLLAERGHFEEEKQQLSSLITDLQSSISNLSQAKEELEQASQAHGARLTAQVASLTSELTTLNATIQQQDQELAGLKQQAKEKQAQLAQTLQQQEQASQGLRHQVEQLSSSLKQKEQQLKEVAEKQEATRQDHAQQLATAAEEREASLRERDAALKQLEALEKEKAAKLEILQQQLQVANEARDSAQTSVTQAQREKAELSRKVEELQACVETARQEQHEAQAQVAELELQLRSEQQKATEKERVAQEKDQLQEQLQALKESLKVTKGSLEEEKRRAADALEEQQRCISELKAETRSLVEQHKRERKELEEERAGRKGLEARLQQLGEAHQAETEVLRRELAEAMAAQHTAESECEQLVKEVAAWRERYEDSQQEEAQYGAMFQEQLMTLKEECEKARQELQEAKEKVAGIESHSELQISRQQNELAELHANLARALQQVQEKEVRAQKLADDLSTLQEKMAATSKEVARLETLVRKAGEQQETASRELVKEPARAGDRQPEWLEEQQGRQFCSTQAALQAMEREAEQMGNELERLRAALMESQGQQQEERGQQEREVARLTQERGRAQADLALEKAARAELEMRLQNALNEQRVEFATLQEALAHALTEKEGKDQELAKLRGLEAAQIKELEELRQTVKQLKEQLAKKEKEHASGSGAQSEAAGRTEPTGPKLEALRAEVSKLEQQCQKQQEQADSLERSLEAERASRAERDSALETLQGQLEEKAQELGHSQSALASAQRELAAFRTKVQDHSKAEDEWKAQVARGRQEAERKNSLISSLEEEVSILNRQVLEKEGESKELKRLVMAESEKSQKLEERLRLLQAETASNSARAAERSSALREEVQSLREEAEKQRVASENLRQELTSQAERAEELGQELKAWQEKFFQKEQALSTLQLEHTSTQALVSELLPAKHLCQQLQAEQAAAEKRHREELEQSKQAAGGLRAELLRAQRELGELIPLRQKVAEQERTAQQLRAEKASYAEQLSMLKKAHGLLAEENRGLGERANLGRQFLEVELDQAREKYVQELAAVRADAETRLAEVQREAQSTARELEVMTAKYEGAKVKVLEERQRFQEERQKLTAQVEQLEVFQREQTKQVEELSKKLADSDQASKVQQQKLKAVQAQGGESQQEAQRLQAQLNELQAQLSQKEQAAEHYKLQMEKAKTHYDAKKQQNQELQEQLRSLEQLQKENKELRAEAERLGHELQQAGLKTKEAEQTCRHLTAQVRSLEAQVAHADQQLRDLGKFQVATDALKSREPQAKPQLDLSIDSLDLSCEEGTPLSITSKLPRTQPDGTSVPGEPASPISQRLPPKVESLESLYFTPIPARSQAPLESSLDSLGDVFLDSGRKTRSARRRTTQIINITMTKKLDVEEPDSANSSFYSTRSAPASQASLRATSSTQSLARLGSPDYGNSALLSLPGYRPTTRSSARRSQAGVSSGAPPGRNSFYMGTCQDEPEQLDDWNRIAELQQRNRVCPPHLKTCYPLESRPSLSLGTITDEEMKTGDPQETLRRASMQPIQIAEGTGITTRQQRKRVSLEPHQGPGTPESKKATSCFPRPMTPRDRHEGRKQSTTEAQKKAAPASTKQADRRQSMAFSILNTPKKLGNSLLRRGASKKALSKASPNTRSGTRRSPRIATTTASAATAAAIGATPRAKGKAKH
UniProt Q08380, sequence (Q08380 whole entry): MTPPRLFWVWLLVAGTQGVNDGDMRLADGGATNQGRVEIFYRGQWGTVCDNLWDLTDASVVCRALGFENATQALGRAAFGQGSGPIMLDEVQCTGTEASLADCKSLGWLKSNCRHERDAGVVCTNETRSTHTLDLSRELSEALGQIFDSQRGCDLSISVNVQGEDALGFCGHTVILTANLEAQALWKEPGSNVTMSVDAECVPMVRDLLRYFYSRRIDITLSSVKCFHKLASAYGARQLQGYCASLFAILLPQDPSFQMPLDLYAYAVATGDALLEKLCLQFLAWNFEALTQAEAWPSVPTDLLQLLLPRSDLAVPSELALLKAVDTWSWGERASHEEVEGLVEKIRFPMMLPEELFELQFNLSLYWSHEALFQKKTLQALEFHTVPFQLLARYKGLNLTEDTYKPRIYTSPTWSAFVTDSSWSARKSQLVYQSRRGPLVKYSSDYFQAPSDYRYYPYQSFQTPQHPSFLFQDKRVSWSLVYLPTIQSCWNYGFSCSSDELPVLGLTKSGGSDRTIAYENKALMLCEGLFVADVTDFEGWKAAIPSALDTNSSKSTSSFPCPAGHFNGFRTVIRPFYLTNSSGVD
UniProt P01130, sequence (P01130 whole entry): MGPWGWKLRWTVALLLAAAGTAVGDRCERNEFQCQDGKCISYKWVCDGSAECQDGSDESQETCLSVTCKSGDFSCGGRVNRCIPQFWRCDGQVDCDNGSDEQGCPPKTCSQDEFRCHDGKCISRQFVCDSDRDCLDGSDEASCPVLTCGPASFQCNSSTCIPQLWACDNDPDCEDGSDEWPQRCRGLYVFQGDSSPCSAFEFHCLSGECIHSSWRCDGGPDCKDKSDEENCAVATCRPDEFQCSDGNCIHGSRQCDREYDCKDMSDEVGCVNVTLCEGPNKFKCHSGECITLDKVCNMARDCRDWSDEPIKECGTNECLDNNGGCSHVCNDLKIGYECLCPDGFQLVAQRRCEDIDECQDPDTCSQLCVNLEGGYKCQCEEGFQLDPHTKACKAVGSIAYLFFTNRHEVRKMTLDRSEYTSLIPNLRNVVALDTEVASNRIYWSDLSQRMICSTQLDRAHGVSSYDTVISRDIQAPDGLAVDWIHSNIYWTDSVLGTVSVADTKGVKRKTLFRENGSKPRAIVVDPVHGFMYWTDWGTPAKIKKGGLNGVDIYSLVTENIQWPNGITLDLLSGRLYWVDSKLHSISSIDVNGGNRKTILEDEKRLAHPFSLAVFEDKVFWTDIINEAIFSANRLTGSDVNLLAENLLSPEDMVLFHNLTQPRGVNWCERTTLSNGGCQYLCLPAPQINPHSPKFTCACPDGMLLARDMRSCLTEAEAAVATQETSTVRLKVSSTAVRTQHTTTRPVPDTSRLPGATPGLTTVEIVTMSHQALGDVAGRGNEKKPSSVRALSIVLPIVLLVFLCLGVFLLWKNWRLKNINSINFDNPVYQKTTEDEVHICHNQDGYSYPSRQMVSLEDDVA
UniProt P43121, sequence (P43121 whole entry): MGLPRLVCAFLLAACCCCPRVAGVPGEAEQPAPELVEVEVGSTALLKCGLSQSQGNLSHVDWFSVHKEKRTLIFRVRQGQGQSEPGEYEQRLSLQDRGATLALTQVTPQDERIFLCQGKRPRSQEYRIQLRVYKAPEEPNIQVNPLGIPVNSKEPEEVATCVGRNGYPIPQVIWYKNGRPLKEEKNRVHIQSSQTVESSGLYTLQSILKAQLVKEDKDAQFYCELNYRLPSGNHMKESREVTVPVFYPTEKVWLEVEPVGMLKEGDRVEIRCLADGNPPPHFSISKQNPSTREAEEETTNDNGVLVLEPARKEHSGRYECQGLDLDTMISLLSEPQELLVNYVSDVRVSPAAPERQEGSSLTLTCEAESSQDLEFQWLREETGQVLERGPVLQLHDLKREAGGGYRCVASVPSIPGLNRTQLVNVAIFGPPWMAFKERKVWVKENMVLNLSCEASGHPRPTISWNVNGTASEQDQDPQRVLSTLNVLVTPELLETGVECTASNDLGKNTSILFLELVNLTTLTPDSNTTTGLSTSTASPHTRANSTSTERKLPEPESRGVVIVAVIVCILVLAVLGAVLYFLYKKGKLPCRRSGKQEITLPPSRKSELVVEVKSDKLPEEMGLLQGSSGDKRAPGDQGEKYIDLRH
UniProt Q9BVK6, sequence (Q9BVK6 whole entry): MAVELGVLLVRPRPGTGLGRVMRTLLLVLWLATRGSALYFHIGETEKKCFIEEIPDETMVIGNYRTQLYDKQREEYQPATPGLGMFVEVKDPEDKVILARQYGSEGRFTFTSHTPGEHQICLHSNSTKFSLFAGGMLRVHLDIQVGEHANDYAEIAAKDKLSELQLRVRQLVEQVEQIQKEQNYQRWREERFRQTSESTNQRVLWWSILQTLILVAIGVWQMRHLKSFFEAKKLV
UniProt P21796, sequence (P21796 whole entry): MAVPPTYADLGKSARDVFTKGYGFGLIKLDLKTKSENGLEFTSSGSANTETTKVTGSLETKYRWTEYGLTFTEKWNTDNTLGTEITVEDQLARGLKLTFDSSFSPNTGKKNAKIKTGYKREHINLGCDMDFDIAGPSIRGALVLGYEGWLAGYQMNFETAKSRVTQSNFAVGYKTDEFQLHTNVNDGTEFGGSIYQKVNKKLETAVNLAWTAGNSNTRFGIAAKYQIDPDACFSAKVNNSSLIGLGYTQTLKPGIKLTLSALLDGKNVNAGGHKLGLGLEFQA

| Target | lysine labeling ratio R10:1 |
| --- | --- |
| VDAC1 (lysine site: K61) (UniProt P21796) | 1.88 (active) |
| LGALS3BP (lysine site: K427) (UniProt Q08380) | 2.98 (inactive) |
| TMED9 (lysine site: K160) (UniProt Q9BVK6) | 5.13 (inactive) |
| LDLR (lysine site: K782) (UniProt P01130) | 3.22 (inactive) |
| NUMA1 (lysine site: K645) (UniProt Q14980) | 1.09 (active) |
| MCAM (lysine site: K398) (UniProt P43121) | 5.61 (inactive) |
